Data on 36 compounds can be found in PubChem BioAssay.

The nature of the assay: small-molecule binders of probe aNOTCH2, primary screen, biochemical, small-molecule microarray, 635/667 nm fluorescence (AID 1121).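 Also: score merges feature fluorescence read at 667 nm with its signal to noise.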 The conditions noted are these: higher = more signal.
In turn, `Oc1ccc2cc[n+](Cc3cccc(OC(F)(F)F)c3)cc2c1` had a composite z-score of -0.117.

Compound `CC1CC/C=C\[C@H]2OC34C=CCN(CCN5CCOCC5)C(=O)[C@H]3N(CCCCCO)C(=O)[C@@H]4C2C(=O)O1` (stereo partly specified) displayed a composite z-score of -0.175.

`C=C(C(=O)CC[C@@H](OC(=O)c1cccnc1)c1ccc(CO)o1)C(C)C` had a composite z-score of -0.0698.

Compound `C=CCC(OC(C)=O)[C@@H]1[C@@H](N(Cc2cc3ccccc3o2)C(=O)c2cccc3ccccc23)c2cc(OCCCO)ccc2N1C(=O)Cc1ccc(OC)cc1` (stereo partly specified) yielded a composite z-score of -0.0937.

`C=CCN1C(=O)[C@]2(COC(c3ccc(OCCCO)cc3)=N2)Cc2ccccc21` yielded a composite z-score of -0.0583.

With `O=C(NCc1ccccc1)[C@@H]1c2ccccc2C(=O)N(C2CCCCC2)[C@H]1c1ccc(CO)cc1`, the composite z-score was -0.286.

For `[N-]=[N+]=NCc1ccccc1C[C@@]1(C(=O)NCc2ccccc2)N=C(c2ccc(OCCCO)cc2)O[C@@H]1c1ccccc1CN=[N+]=[N-]`, the composite z-score is 0.273.

With `CCOC(=O)C=Cc1cccc(OC)c1O`, the composite z-score is -0.14.

In turn, `CN(C)CCCC[C@@H]1NC(=O)[C@H]2C[C@@H](C(=O)NCCCCCNC(=O)CS)[C@@H](c3ccc(O)cc3)N2C1=O` returned a composite z-score of -0.127.

For the compound `COC(=O)[C@@]1(Cc2ccccc2)[C@H]2c3cc(C(=O)N(C)C)n(Cc4cc(F)c(F)c(F)c4)c3C[C@H]2CN1C(=O)c1ccccc1`, the composite z-score is 0.289.

For `C=C(C)[C@@H]1CC=C(C(O)C2C=CC3C(=O)N(Cc4ccccc4)C(=O)C3N2n2cnnc2)CC1` (stereo partly specified), the composite z-score is -0.0907.

`O=C(NCCN1CCOCC1)[C@@H]1c2ccccc2C(=O)N(Cc2cc(F)cc(C(F)(F)F)c2)[C@H]1c1ccc(CO)cc1` had a composite z-score of -0.222.

Turning to `O=C1O[C@H](c2ccccc2)[C@H](c2ccccc2)N2[C@H]1[C@@H](C(=O)NC[C@H](O)c1ccccc1)[C@]1(C(=O)Nc3ccc(C#CC4(O)CCCCCC4)cc31)[C@H]2c1ccccc1OCCO`, the composite z-score turned out to be 0.0785.

On to `C=C(/C(=C/C[C@@H](OC(=O)c1ccncc1)c1ccc(CO)o1)c1cc(C(=O)OC)ccc1OC)C(C)C`, for which the composite z-score was -0.109.

The compound `COc1ccc([Si](C)(C)[C@@H]2[C@@H](CCO)O[C@]3(C(=O)N(Cc4ccccc4)c4ccc(N(C=O)c5ccccc5)cc43)[C@H]2C)cc1` returned a composite z-score of -0.0682.

`CCCCCCC#C[Si](O[C@H](c1ccccc1)c1cn([C@H](C)c2ccccc2)nn1)(C(C)C)C(C)C` gave a composite z-score of -0.0843.

For `[N-]=[N+]=NCc1ccccc1[C@@H]1OC(c2ccc(OCCCO)cc2)=N[C@]1(Cc1ccccc1)C(=O)O`, the composite z-score was -0.0836.

For `CCCC[C@@H]1C[C@H]1[C@@H](NC(=O)c1ccccc1)c1ccc(-c2ccccc2)cc1`, the composite z-score is -0.128.

The compound `Cc1ccc(S[C@]2(C(=O)NCCN3CCOCC3)CC(=O)N(C3CCCCC3)[C@@H]2c2ccc(CO)cc2)cc1` returned a composite z-score of -0.0621.

Take `CC(C)NC(=O)[C@@]1(c2ccc([N+](=O)[O-])cc2)CC(=O)N(C(C)C)[C@@H]1c1ccc(CO)cc1`: the composite z-score is -0.176.

In turn, `C=CCN1Cc2ccccc2C[C@@]2(COC(c3ccc(OCCCO)cc3)=N2)C1=O` displayed a composite z-score of 0.0965.

With `COCCn1c(C(=O)N2CCCC2)cc2c1C[C@H]1CN(C(=O)c3ccccc3)[C@@](Cc3ccc(OC)cc3)(C(=O)OC)[C@@H]21`, the composite z-score is 0.384.

Regarding `C=C[C@@H](C)[C@@H](OC(=O)Nc1ccc(OC)cc1)c1ccc(O)c2ccccc12`, the composite z-score is -0.183.

`COCCOC(=O)N1C(=O)[C@@]2(c3ccccc31)[C@H](C(=O)N1CCCCCCC1)[C@H]1C(=O)O[C@H](c3ccccc3)[C@H](c3ccccc3)N1[C@@H]2c1ccccc1OCCO` returned a composite z-score of 0.699.

`COCCn1c(C(=O)N(C)C)cc2c1C[C@H]1CN(C(=O)c3ccccc3)[C@@](Cc3ccc(F)cc3)(C(=O)OC)[C@@H]21` displayed a composite z-score of 0.197.

Compound `CC(C)N1C(=O)c2ccccc2[C@](C)(C(=O)NCCCN(C)C)[C@@H]1c1ccc(CO)cc1` yielded a composite z-score of -0.0903.

In turn, `O=C1C2C=CC(C(O)c3ccc(-c4ccccc4)s3)N(Nc3ccccc3F)C2C(=O)N1c1ccccc1` (stereo unspecified) yielded a composite z-score of 0.149.

The compound `CN1C(=O)C2C(C1=O)C1C=C(c3ccc(CO)cc3)C2C(C2CC2)N1Cc1sc2ccccc2c1Cl` (stereo unspecified) came in with a composite z-score of 0.114.

For the compound `CO[C@H]1O[C@H](CO)[C@@H](OC(=O)Nc2ccc3c(c2)OCO3)[C@H](OC(=O)Nc2ccc3c(c2)OCO3)[C@H]1OC(=O)Nc1ccc2c(c1)OCO2`, the composite z-score was -0.0483.

`C=CC[C@]1(C(=O)NCCN2CCOCC2)N=C(c2ccc(OCCCO)cc2)O[C@H]1c1ccccc1N=[N+]=[N-]` registered a composite z-score of -0.0359.

For the compound `C=CCNC(=O)[C@@H]1[C@H]2C(=O)O[C@H](c3ccccc3)[C@H](c3ccccc3)N2[C@H](c2ccccc2OCCO)[C@@]12C(=O)N(C(=O)OCCOC)c1ccc(C#CCC(C(=O)OC)C(=O)OC)cc12`, the composite z-score was found to be 0.526.

Consider `CC(C)[C@H]1COC(=O)N1C(=O)[C@H]1[C@@H](c2ccccc2)N(c2ccccc2)O[C@@H]1C`, for which the composite z-score was -0.125.

In turn, `O=C1O[C@@H](c2ccccc2)[C@@H](c2ccccc2)N2[C@@H](c3ccc(O)cc3)[C@]3(C(=O)Nc4ccc(C#CCCO)cc43)[C@@H](C(=O)O)[C@H]12` registered a composite z-score of 0.734.

The compound `Cc1ccc(S[C@]2(C(=O)NCCCN(C)C)CC(=O)N(C(C)C)[C@@H]2c2ccc(CO)cc2I)cc1` returned a composite z-score of -0.127.

In turn, `Cc1ccc(N2C(=O)c3ccccc3[C@](C)(C(=O)NCCN3CCOCC3)[C@@H]2c2ccc(CO)cc2)nc1` gave a composite z-score of -0.14.

The compound `COC(=O)C(CC#Cc1ccc2c(c1)[C@]1(C(=O)N2)[C@H](C(=O)N2CCCCCCC2)[C@H]2C(=O)O[C@H](c3ccccc3)[C@H](c3ccccc3)N2[C@@H]1c1ccccc1OCCO)C(=O)OC` showed a composite z-score of 1.16.
